# Reference: PMC9838217, “Structure of SALL4 zinc finger domain reveals link between AT-rich DNA binding and Okihiro syndrome”
# Positions count from the first letter of the chain named.
# Target: T1, SALL4 ZFC4 WT (HT-SELEX) (Mus musculus, UniProt Q8BX22 870-940)
# T1 sequence: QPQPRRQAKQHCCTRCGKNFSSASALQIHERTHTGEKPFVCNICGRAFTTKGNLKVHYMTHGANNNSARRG
# Assay: HT-SELEX; high values mean tight binding
# Details: protein: recombinant; vector His6-GST; dsDNA, one strand shown
# Procedure, shortened: (§1)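 Binding signal is defined as the fold change of each canonical k-mer's read fraction versus the initial random library. Selections used 1 µg of purified recombinant mouse SALL4 zinc finger cluster 4 (residues 870–940) with library DNA (1.5 µg first cycle, 200 ng later) in 100 µl of 10 mM Tris–HCl pH 7.5, 50 mM NaCl, poly(dI-dC) and DTT, for 10 min at room temperature, followed by Ni2+ bead capture, washing and PCR. Up to 6 such cycles were run in triplicate before MiSeq sequencing and 6-mer scanning.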
row,Sequence,binding signal [fold-change vs cycle 0]
1,AGGGGA,0.532 ± 0.0414
2,AAATTT,2.66 ± 0.248
3,CAGGAA,0.785 ± 0.0392
4,ACCCAG,0.455 ± 0.0148
5,ATAATC,2.69 ± 0.205
6,ATATTA,4.97 ± 0.422
7,ATTTAA,3.2 ± 0.134
8,CTATAA,2.19 ± 0.104
9,CGTGGA,0.351 ± 0.0215
10,ACTACC,0.799 ± 0.0371
11,GTTCGA,0.639 ± 0.0126
12,ATTGTA,2.07 ± 0.0871
13,AATGTA,2.02 ± 0.0563
14,CCAAGC,0.327 ± 0.034
15,ACTGCT,0.712 ± 0.054
16,TCATGA,1.45 ± 0.0979
17,AGTCCC,0.468 ± 0.0376
18,AGGCAA,0.538 ± 0.0205
19,CCAGTC,0.437 ± 0.0378
20,AGGTAG,0.817 ± 0.0419

row,Sequence,binding signal [fold-change vs cycle 0]
1,ACATAG,1.3 ± 0.0172
2,AACCCA,0.813 ± 0.0466
3,AGATCG,0.674 ± 0.0467
4,AGCAAT,1.19 ± 0.0605
5,ACGACA,0.543 ± 0.0412
6,CGAGTA,0.742 ± 0.0199
7,AGGGAA,0.891 ± 0.0417
8,CATATC,1.68 ± 0.148
9,CCTGAC,0.451 ± 0.0407
10,TCGAGA,0.763 ± 0.0625
11,AATCGC,0.437 ± 0.0162
12,CATCGG,0.364 ± 0.0112
13,ACACCC,0.416 ± 0.0284
14,ATGAGA,1.52 ± 0.0648
15,TACGTA,1.26 ± 0.0297
16,AACGGT,0.689 ± 0.0523
17,AGTGAT,1.45 ± 0.0292
18,CTTTAA,1.84 ± 0.0654
19,CCAACC,0.393 ± 0.0262
20,CGTCTA,0.63 ± 0.0233

# Target: T2, SALL4 ZFC4 R900W (HT-SELEX) (Mus musculus, UniProt Q8BX22 870-940, R900W)
# T2 sequence: T1 sequence with R31W
# Assay: HT-SELEX; high values mean tight binding
# Details: protein: recombinant; vector His6-GST; dsDNA, one strand shown
# Procedure, shortened: as §1
row,Sequence,binding signal [fold-change vs cycle 0]
1,AGGGGA,0.608 ± 0.0303
2,AAATTT,2.17 ± 0.141
3,CAGGAA,0.921 ± 0.0224
4,ACCCAG,0.526 ± 0.0133
5,ATAATC,2.05 ± 0.113
6,ATATTA,2.59 ± 0.139
7,ATTTAA,2.48 ± 0.146
8,CTATAA,1.95 ± 0.0822
9,CGTGGA,0.435 ± 0.0211
10,ACTACC,0.948 ± 0.0381
11,GTTCGA,0.724 ± 0.0149
12,ATTGTA,2.03 ± 0.111
13,AATGTA,1.99 ± 0.0939
14,CCAAGC,0.384 ± 0.0115
15,ACTGCT,0.797 ± 0.0817
16,TCATGA,1.54 ± 0.0952
17,AGTCCC,0.54 ± 0.0297
18,AGGCAA,0.6566 ± 0.00197
19,CCAGTC,0.533 ± 0.0426
20,AGGTAG,0.986 ± 0.0401

row,Sequence,binding signal [fold-change vs cycle 0]
1,ACATAG,1.35 ± 0.0801
2,AACCCA,0.894 ± 0.0477
3,AGATCG,0.774 ± 0.0175
4,AGCAAT,1.21 ± 0.0474
5,ACGACA,0.639 ± 0.0243
6,CGAGTA,0.848 ± 0.0261
7,AGGGAA,1.01 ± 0.045
8,CATATC,1.44 ± 0.0706
9,CCTGAC,0.547 ± 0.0213
10,TCGAGA,0.863 ± 0.0493
11,AATCGC,0.483 ± 0.0175
12,CATCGG,0.442 ± 0.0135
13,ACACCC,0.506 ± 0.0389
14,ATGAGA,1.6 ± 0.0511
15,TACGTA,1.33 ± 0.109
16,AACGGT,0.7682 ± 0.0076
17,AGTGAT,1.59 ± 0.0395
18,CTTTAA,1.95 ± 0.0889
19,CCAACC,0.466 ± 0.0254
20,CGTCTA,0.702 ± 0.0194

# Target: T3, SALL4 ZFC4 G921D (HT-SELEX) (Mus musculus, UniProt Q8BX22 870-940, G921D)
# T3 sequence: T1 sequence with G52D
# Assay: HT-SELEX; high values mean tight binding
# Details: protein: recombinant; vector His6-GST; dsDNA, one strand shown
# Procedure, shortened: as §1
row,Sequence,binding signal [fold-change vs cycle 0]
1,AGGGGA,0.671 ± 0.0432
2,AAATTT,1.93 ± 0.166
3,CAGGAA,0.918 ± 0.0252
4,ACCCAG,0.628 ± 0.0574
5,ATAATC,1.81 ± 0.145
6,ATATTA,2.22 ± 0.236
7,ATTTAA,2.15 ± 0.212
8,CTATAA,1.74 ± 0.119
9,CGTGGA,0.54 ± 0.0631
10,ACTACC,0.968 ± 0.0334
11,GTTCGA,0.821 ± 0.0291
12,ATTGTA,1.79 ± 0.162
13,AATGTA,1.76 ± 0.157
14,CCAAGC,0.516 ± 0.0505
15,ACTGCT,0.89 ± 0.0309
16,TCATGA,1.49 ± 0.115
17,AGTCCC,0.65 ± 0.0407
18,AGGCAA,0.754 ± 0.0411
19,CCAGTC,0.62 ± 0.0337
20,AGGTAG,0.998 ± 0.0166

row,Sequence,binding signal [fold-change vs cycle 0]
1,ACATAG,1.34 ± 0.0894
2,AACCCA,0.963 ± 0.0141
3,AGATCG,0.926 ± 0.0361
4,AGCAAT,1.25 ± 0.111
5,ACGACA,0.747 ± 0.0208
6,CGAGTA,0.87 ± 0.0313
7,AGGGAA,0.989 ± 0.0164
8,CATATC,1.39 ± 0.0818
9,CCTGAC,0.654 ± 0.0358
10,TCGAGA,0.945 ± 0.0348
11,AATCGC,0.628 ± 0.0598
12,CATCGG,0.568 ± 0.0586
13,ACACCC,0.581 ± 0.0534
14,ATGAGA,1.48 ± 0.107
15,TACGTA,1.23 ± 0.0963
16,AACGGT,0.832 ± 0.0229
17,AGTGAT,1.53 ± 0.097
18,CTTTAA,1.69 ± 0.149
19,CCAACC,0.565 ± 0.0588
20,CGTCTA,0.79 ± 0.0202
